Reference: PubChem BioAssay (Tox21)
Records with an inconclusive call do not appear. Active and inactive are the calls of the source. Calls follow the shape of the full dose curve.

Experiment: qHTS assay to identify small molecule agonists or antagonists of the thyroid stimulating hormone receptor (TSHR) signaling pathway - wild type cell line counter screen (AID 1259384)
Settings: HEK293 wild type, cAMP HTRF counter-screen; series mostly up to 92.4 µM
Method in brief: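 Counter screen in untransfected Hek293: compounds (15-point titration, triplicate) plus phosphodiesterase inhibitor Ro20-1724 added after 18 h plating; 30 min RT. Intracellular cAMP via competitive d2/cryptate immunoassay, 1 h incubation.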

| SMILES | outcome |
| --- | --- |
| CON(C)C(=O)Nc1ccc(Br)c(Cl)c1 | inactive |
| CON(C)C(=O)Nc1ccc(Br)cc1 | inactive |
| ClCCCCCCCl | inactive |
| CNC(=O)Oc1cc(C)c(N(C)C)c(C)c1 | inactive |
| CCOC(=O)COc1ccc(Cl)cc1Cl | inactive |
| C[C@@H](N)[C@@H](O)c1ccccc1 | inactive |
| CC(=NC#N)N(C)Cc1ccc(Cl)nc1 | inactive |
| CCC(=O)OC1(c2ccccc2)CCN(C)CC1 | inactive |
| BrCCc1ccccc1 | inactive |
| CCC1(c2cccc(O)c2)CCCCN(C)C1 (stereo not given) | inactive |
| CN1COCN(Cc2cnc(Cl)s2)/C1=N\[N+](=O)[O-] | inactive |
| CCCCS(=O)(=O)Cl | inactive |
| O=C(O)CBr | inactive |
| CCCC(C)(COC(N)=O)COC(N)=O | inactive |
| COC1=CC(=O)O[C@@H](/C=C/c2ccccc2)C1 | inactive |
| CC(Cl)(Cl)Cl | inactive |
| C=CCN1CC[C@]23CCCC[C@H]2[C@H]1Cc1ccc(O)cc13 | inactive |
| CCOC(=O)C(SP(=S)(OC)OC)c1ccccc1 (stereo not given) | inactive |
| O=c1[nH]c2ccccc2o1 | inactive |
| O=C(O)C(F)(F)C(F)(F)C(F)(F)C(F)(F)C(F)(F)C(F)(F)F | inactive |
| Cl/C=C/CCl | inactive |
| CCC(=O)c1ccc(Cl)cc1 | inactive |
| CCN1CCCC1CNC(=O)C(O)(c1ccccc1)c1ccccc1 (stereo not given) | inactive |
| N#CC(Br)(Br)C(N)=O | inactive |
| O=[N+]([O-])c1cccc(CCl)c1 | inactive |
| CC(C)c1ccc(O)cc1 | inactive |
| CC(C)(C)C(=O)C(Cl)Cl | inactive |
| CCOC(=O)N(C)N=O | inactive |
| [P]#[In] | inactive |
| c1ccc2c(c1)CCNC2 | inactive |
